Screens deposited in PubChem by National Center for Advancing Translational Sciences (NCATS).
KCNH2 3.1 inh – blocks the human KCNH2 3.1 channel isoform. U2OS KCNH2 3.1, thallium flux FluxOr; active compounds read low. activity change, % (tested at about 1.8 µM). 340,000 tested, 0.95% active;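 active means maximum activity change below -70%; inconclusive means maximum activity change from -70% to -50%; inactive means maximum activity change above -50%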;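 further: thallium influx rate constant from kinetic fluorescence after stimulation buffer; on the % scale 0 is the no-effect control and ±100 the full control effect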
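FluxOr-based Tl+ influx in U2OS cells transduced with KCNH2 3.1 virus; rate constants normalized to DMSO controls.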
TRPV1 ag – human TRPV1 agonism; Q8NER1; TRPV1-expressing cells, Fluo-8 calcium influx, agonist mode; activation, % at 8.33 µM; 320,000 tested, 0.19% active; AID 540275; in the data active means activation above about 80%; inconclusive means between about 30% and that limit; further: 0% is about no effect
Target sequence (Q8NER1 whole entry, looked up): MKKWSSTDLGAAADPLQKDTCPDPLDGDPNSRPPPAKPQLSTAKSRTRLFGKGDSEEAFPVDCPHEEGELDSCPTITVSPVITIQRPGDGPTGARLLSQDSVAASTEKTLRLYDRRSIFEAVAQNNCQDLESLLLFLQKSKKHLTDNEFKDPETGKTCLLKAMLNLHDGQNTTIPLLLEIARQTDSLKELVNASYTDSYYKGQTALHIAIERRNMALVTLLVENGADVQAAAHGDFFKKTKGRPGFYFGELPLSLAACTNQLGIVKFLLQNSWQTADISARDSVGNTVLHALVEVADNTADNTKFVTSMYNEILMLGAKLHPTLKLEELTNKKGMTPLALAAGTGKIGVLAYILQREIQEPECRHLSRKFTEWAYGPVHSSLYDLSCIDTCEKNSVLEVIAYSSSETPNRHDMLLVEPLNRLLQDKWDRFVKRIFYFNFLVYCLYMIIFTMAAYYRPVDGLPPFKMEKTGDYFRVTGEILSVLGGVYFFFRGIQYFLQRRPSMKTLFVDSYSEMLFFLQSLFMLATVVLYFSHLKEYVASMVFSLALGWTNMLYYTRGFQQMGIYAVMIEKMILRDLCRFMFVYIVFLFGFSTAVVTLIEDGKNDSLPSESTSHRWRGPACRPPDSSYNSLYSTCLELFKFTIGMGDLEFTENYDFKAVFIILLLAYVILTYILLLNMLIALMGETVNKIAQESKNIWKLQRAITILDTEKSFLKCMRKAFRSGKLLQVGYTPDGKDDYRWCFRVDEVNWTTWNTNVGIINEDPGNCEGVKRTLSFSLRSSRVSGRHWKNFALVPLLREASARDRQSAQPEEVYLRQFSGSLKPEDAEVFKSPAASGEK
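Cells expressing TRPV1 were dye-loaded with Fluo-8 and read kinetically: 10 s baseline, 3 min after compound (agonist portion), then 2 min after EC20 capsaicin (allosteric enhancer portion). Calcium-bound dye fluorescence at 480/520 nm.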
ClpP mod – qHTS Assay for Activators of ClpP; purified B. subtilis ClpP, FRET peptide cleavage, 20 min; 340,000 tested, 1.9% active; ATP-dependent Clp protease proteolytic subunit (Bacillus subtilis (strain 168)), P80244; AID 651965, 2013; Potency, µM (series often up to 57.5 µM), for the others: top-dose activity change, negative = active; active means well fitted falling curve with a large enough effect; inconclusive means small, poorly fitted or top-dose-only effect; inactive means no such curve, though single readings can be large or run the other way; further: potency means the concentration at half of the fitted maximal effect; the source files actives as falling curves though it sought activators and does not explain the sign; nearly all actives have a fitted effect of over 65% in size
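FRET quenching reversal measured ClpP activation: 10 microg/mL B. subtilis ClpP at pH 8 with the FRET-FV decapeptide, read at 430 nm after 320 nm excitation. The 20-min minus 0-min signal was scaled between DMSO/no-enzyme wells and ADEP (5.8 microM final).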
hERG WT inh – KCNH2 (human, wildtype) channel inhibition; Q12809; activity change, % at 1.84 µM; AID 720551; U2OS, BacMam KCNH2, thallium flux FluxOr; active compounds read low; 340,000 tested, 0.37% active;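 active means maximum activity change below -70%; inconclusive means maximum activity change between -70% and -50%; inactive means maximum activity change above -50%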; further: on the % scale 0 is the no-effect control and ±100 the full control effect
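U2OS cells were transduced with wild-type KCNH2 virus (2.03 x 10^8 / mL) for 4 h at room temperature, then cultured overnight at 37 C. Thallium flux was read with FluxOr dye. Rate constants were normalized to DMSO controls.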
p53 reactivation – restores transcriptional activity of mutant p53; H1299 p53-A138V BP100-luciferase reporter, luminescence, 24 h; Potency, µM (titrated, usually from 92.2 µM), without a hit: at the top dose activity change, positive = activation, most hits filed as activators; 320,000 tested, 0.063% active; AID 504706; active means well fitted activation curve with a large enough effect; inconclusive means small, poorly fitted or top-dose-only effect; inactive means no such curve, though single readings can be large or run the other way; further: potency means the concentration at half of the fitted maximal effect; % of control where 0% means no effect; nearly all actives have a fitted effect of over 45% in size
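p53-null H1299 cells stably carrying temperature-sensitive p53-A138V and a BP100-luciferase reporter were pinned with compounds (4-point, 1:5 series) and held 24 hrs at 37 deg C. Luminescence was read 10 min after detection reagent.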
TRPV1 PAM – enhances activation of the human vanilloid receptor TRPV1 | Q8NER1 | TRPV1-expressing cells, Fluo-8 calcium influx, capsaicin EC20 potentiation | potentiation, % at 8.33 µM | 320,000 tested, 0.02% active; in the data active means potentiation above about 80%; inconclusive means between about 30% and that limit; further: 0% is about no effect
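Cells expressing TRPV1 were dye-loaded with Fluo-8 and read kinetically: 10 s baseline, 3 min after compound (agonist portion), then 2 min after EC20 capsaicin (allosteric enhancer portion). Calcium-bound dye fluorescence at 480/520 nm.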
The depositor's hits bear a star; ? = inconclusive; · = no result shown. Compounds with a hit are over-represented: about 2.6% of the library has one in this group of screens.

SMILES | KCNH2 3.1 inh | TRPV1 ag | ClpP mod | hERG WT inh | p53 reactivation | TRPV1 PAM
CCOC(=O)c1cc2c(=O)n3ccccc3nc2n(Cc2ccco2)c1=NC(=O)c1cccnc1 | 3 | -2 | 3.2µM* | -18 | -8% | -5
O=S(=O)(c1ccc(Br)cc1)N1CCN(c2ccc3nnc(-c4ccccc4)n3n2)CC1 | -91* | 1 | -2% | -14 | 9% | 2
CN1CCc2c(sc(N)c2C(N)=O)C1 | -3 | ? | 20µM* | -8 | 12% | -32
COc1ccc(C(=O)NCC(=O)N/N=C/c2cccc(OC(=O)c3ccco3)c2)cc1OC | -3 | 8 | 1% | -75* | -2% | -10
CC(C)(C)NC(=O)C1C(c2ccccc2)=Nc2ccccc2N1C(=O)c1ccc(C(F)(F)F)cc1 (stereo not drawn) | · | · | -3% | · | · | ·
CCN(CC)c1ccc(-c2nn3c(-c4n[nH]c5c4CCC5)nnc3s2)cc1 | -18 | 26 | 28µM* | 0 | 0% | -3
CC(=O)NNC(=O)c1cc2c3ccccc3n(C)c2s1 | -3 | 1 | 4% | -15 | -4% | 1
c1ccc(Cn2c(SCc3cn4cccnc4n3)nnc2-c2ccco2)cc1 | -1 | 1 | 16µM* | 7 | -1% | -6
O=C(NCc1cccc(Br)c1)c1ccc(-n2cnc3cccnc32)cc1 | · | · | -8% | · | · | ·
O=C(c1cc2ccccc2oc1=O)N(Cc1ccc(F)cc1)C1CCS(=O)(=O)C1 (stereo not drawn) | -11 | -4 | -27% | 4 | 22% | -5
CC(C)N1CCCC(C)(C(=O)Nc2cccc(Oc3ccccc3)c2)C1 (stereo not drawn) | · | · | -3% | · | · | ·
CC(=O)Nc1ccc(-c2cc(-c3ccccc3)nc(-c3ccccc3)n2)cc1 | 11 | -3 | 28µM* | -6 | -8% | -11
c1ccc(CN2CCC(Nc3nc(-c4cccs4)nc4ccccc34)CC2)cc1 | -73* | -4 | ? | · | 1% | 5
Cc1ccc(S(=O)(=O)N2CCOCC2)cc1NC(=O)COc1ccc2c(C)cc(=O)oc2c1 | -10 | 3 | 32µM* | -3 | -13% | -3
COc1nc(Nc2ccccc2F)nc(OC)n1 | 14 | 2 | · | 0 | · | -3
CCOc1ccc(C(=O)Nc2cc3c(cc2N2CCCC2)n(C)c(=O)c(=O)n3C)cc1OCC | · | · | 28µM* | · | · | ·
Cc1cc(C)c2sc(N(Cc3cccnc3)C(=O)CCOc3ccccc3)nc2c1 | · | · | -9% | · | · | ·
COc1cc(Cn2c(=O)oc3ccc(C)cc32)ccc1OCCC(C)C | · | · | -1% | · | · | ·
O=C(Nc1ccc(F)cc1F)c1ccco1 | -77* | -3 | -2% | -6 | · | 6
COc1ccc(S(=O)(=O)N2CCC(C(=O)NCCC(=O)NCc3cccnc3)CC2)cc1 | -9 | · | -4% | -74* | · | ·
O=C(COC(=O)c1ccc(S(=O)(=O)Nc2ccccc2)cc1)NC1CCCC1 | -9 | 1 | · | 13 | 3% | 0
CC1CCN(CCOCCOc2ccccc2-c2ccccc2)CC1 | -29 | 3 | 1% | 30 | 0% | 6
CCN(CC(=O)NCCc1ccc(S(N)(=O)=O)cc1)Cc1ccccc1 | -74* | 3 | -4% | 8 | -13% | 23
COc1ccccc1-c1cn[nH]c1-c1ccc(O)cc1O | -116* | 1 | -11% | -7 | -2% | 4
c1ccc(CCNc2ncnc3c2cnn3-c2ccccc2)cc1 | -10 | -6 | -21% | -8 | ? | 17
SMILES | KCNH2 3.1 inh | TRPV1 ag | ClpP mod | hERG WT inh | p53 reactivation | TRPV1 PAM
COc1ccc(NC(=O)c2ccc(-c3ccc(-c4noc(C)n4)cc3C)cc2)cc1N1CCN(C)CC1 | -87* | 0 | -1% | 8 | 3% | 7
CCN(CC)c1ccc(/C=C2\C=Cc3ccccc32)cc1 | · | · | 2% | · | · | ·
Cc1ccccc1Nc1nc(N)c(C(=O)c2ccccc2Cl)s1 | · | · | 0% | · | · | ·
CCOC(=O)c1sc(C)c2c(=O)n(CC(=O)c3ccc(Br)cc3)nnc12 | 6 | -3 | 1% | -11 | 7% | ?
O=C(c1ccco1)N1CCN(S(=O)(=O)c2ccc(Br)cc2)CC1 | -4 | 6 | 0% | -5 | 0% | -5
Cc1sc2ncnc(NCC3(N4CCOCC4)CCCCC3)c2c1C | -72* | -2 | 2% | -19 | -2% | -2
Nn1c(SCC(=O)Nc2ccc(F)c(F)c2)nnc1C1CCCCC1 | 41 | 0 | 0% | 3 | -20% | -5
O=C(Nc1cccc(-c2cn3c(n2)SCC3)c1)c1ccc2ccccc2n1 | 6 | 2 | · | -2 | 18% | ?
CN(C)c1ccc(CN(Cc2ccco2)C(=O)COc2ccc(F)cc2)cc1 | · | · | -4% | · | · | ·
CNc1ccc2ncc(-c3cccc(C(=O)N(C)C)c3)n2n1 | · | · | 5% | · | · | ·
Cc1ccc(SC[C@H](Cc2ccccc2)N2CC[C@@H](C(C)(C)C)CCC2=O)cc1 | · | · | -4% | · | · | ·
c1ccc2oc(-c3ccc(Nc4nc(N5CCCCC5)nc(N5CCOCC5)n4)cc3)nc2c1 | · | 2 | · | · | 8% | 11
COC(=O)[C@]12CCCCC=C1N(Cc1cccc3ccccc13)C(=O)[C@H](CC(=O)N1CCSCC1)C2 | · | · | -4% | · | · | ·
COc1ccc(-n2c(N)c(C(=O)NCc3ccco3)c3nc4ccccc4nc32)cc1OC | 30 | 4 | · | 2 | -14% | -4
Cc1ccccc1-n1c(CSC(=N)N)nc2ccccc2c1=O | 0 | 0 | 11µM* | -6 | 8% | 6
O=C(Nc1nnc(C2CCCCC2)s1)c1ccc(Br)s1 | 2 | 80* | 0% | 12 | 11% | -7
O=C(Nc1ccc(F)c(Cl)c1)Nc1nnc([C@H]2C[C@H](O)[C@@H](CO)O2)s1 | · | · | -8% | · | · | ·
CCOc1cccc(-c2cc(=O)[nH][nH]2)c1 | 7 | -1 | 14µM* | 40 | 3% | -6
CN(C(=O)CSc1nc2ccccc2n1CC(=O)N(C)c1ccc(F)cc1)c1ccccc1 | · | · | 2% | · | · | ·
CCN1CCc2nc3ccccc3c(C(=O)Nc3ccc(F)cc3)c2C1 | -83* | 0 | -3% | ? | -6% | -8
O=C(NN1C(=O)NC2(CCCCC2)C1=O)c1ccc(-c2ccc(Cl)cc2)o1 | -4 | 0 | 6.3µM* | 29 | -14% | 7
COc1ccccc1CNC(=O)C1CCC(CNS(=O)(=O)c2ccc3c(c2)CCCC(=O)N3)CC1 (stereo not drawn) | · | · | -1% | · | · | ·
